# Measured values from a collection of fitness landscapes (doi:10.1016/j.celrep.2020.107928).
# The full ranking holds about 81,000 sequences; the median of “one-hybrid fitness for binding parS DNA” is about -0.17, and the highest 2% start at about 0.51. Only a selection was taken, and the highest values are over-represented in it overall.
# B1: Caulobacter ParB omega fusion; a variant is named by its letters at X, in order, B8GW30 (parent)
# chain: MESVVVGEPGMSEGRRGLGRGLSALLGEVDAAPAQAPGEQLGGSREAPIEILQRNPDQPRRTFREEDLEDLSNSIREKGVLQPILVRPSPDTAGEYQIVAGERAWRAAQRAGLKTVPIMVRELDDLAVLEIGIIENVQRADLNVLEEALSYKVLMEKFERTQENIAQTIGKSXSHVANXMRLLXLPDEVQSYLVSGELTAXHARAIAAAADPVALAKQIIEGGLSVRETEALARKAPNLSAGKSKGGRPPRVKDTDTQALESDLSSVLGLDVSIDHRGSTGTLTITYATLEQLDDLCNRLTRGI
# Variants of: B1
# Assay: one-hybrid fitness for binding parS DNA (scaled: cognate 1, non-cognate 0); higher = stronger binding
# Conditions: with parS DNA site
# Method in brief: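 Fitness is the rescaled log change in variant-to-wild-type read ratio, measured by Illumina sequencing of plasmids before and after bacterial one-hybrid selection. The scale puts cognate at 1 and non-cognate at 0. Selection of Caulobacter ParB libraries, four specificity codons randomised, took place in E. coli USO with a HIS3 reporter, site 19 bp from the promoter, over 48 hours at 37°C on M9-minus-histidine with 0.1 mM IPTG and 5 mM 3-AT.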
row,Variant,one-hybrid fitness for binding parS DNA
1,DVGK,0.252
2,PLIV,≤ 0.2
3,KHAR,≤ 0.2
4,MMTD,≤ 0.2
5,HGPW,≤ 0.2
6,CYVF,≤ 0.2
7,NKSN,≤ 0.2
8,THAA,≤ 0.2
9,HRMC,0.225
10,YECR,≤ 0.2
11,PLHI,≤ 0.2
12,EKSD,≤ 0.2
13,KREK,≤ 0.2
14,QAYP,≤ 0.2
15,PIYC,≤ 0.2
16,RLMA,0.613
17,RNMA,0.47
18,RCMA,0.609
19,RPMA,≤ 0.2
20,RHMA,0.503
21,VSPG,≤ 0.2
22,TMCY,≤ 0.2
23,DQLR,≤ 0.2
24,RRID,≤ 0.2

row,Variant,one-hybrid fitness for binding parS DNA
1,RRPH,≤ 0.2
2,RRIF,≤ 0.2
3,RRIT,0.693
4,RRPT,0.761
5,RRPP,≤ 0.2
6,DSHR,≤ 0.2
7,CMQS,≤ 0.2
8,SCFI,≤ 0.2
9,RRLP,≤ 0.2
10,RRRF,≤ 0.2
11,RRNF,≤ 0.2
12,RRLH,≤ 0.2
13,RRSM,0.364
14,RRLC,0.669
15,RRRQ,≤ 0.2
16,RRNC,0.615
17,RRSF,≤ 0.2
18,RRSC,0.596
19,RRRC,0.634
20,RRNQ,≤ 0.2
21,LYTA,≤ 0.2
22,EYRT,≤ 0.2
23,PNAE,≤ 0.2
24,HFHS,≤ 0.2

row,Variant,one-hybrid fitness for binding parS DNA
1,VVVF,≤ 0.2
2,PGKV,≤ 0.2
3,GQNG,≤ 0.2
4,PYHE,≤ 0.2
5,FDPI,≤ 0.2
6,RFFL,≤ 0.2
7,AVTF,≤ 0.2
8,CQAV,≤ 0.2
9,NQES,≤ 0.2
10,RRCH,≤ 0.2
11,NRYC,≤ 0.2
12,RRDC,0.701
13,RRCF,≤ 0.2
14,RRCC,0.619
15,DRYC,≤ 0.2
16,RRYC,0.63
17,RRDQ,≤ 0.2
18,RRDR,≤ 0.2
19,LWSC,≤ 0.2
20,LRPV,≤ 0.2
21,PQAG,≤ 0.2
22,ETTN,≤ 0.2
23,QYKG,≤ 0.2
24,CTWT,≤ 0.2

row,Variant,one-hybrid fitness for binding parS DNA
1,MGFG,≤ 0.2
2,GQDP,≤ 0.2
3,EEAD,≤ 0.2
4,RRAQ,≤ 0.2
5,RRFT,0.623
6,RRAF,≤ 0.2
7,RRFQ,≤ 0.2
8,RRFK,≤ 0.2
9,RRAT,0.562
10,PVDT,≤ 0.2
11,CRAT,≤ 0.2
12,RDEQ,≤ 0.2
13,RRAC,0.597
14,RRFR,≤ 0.2
15,RRAK,≤ 0.2
16,RRFF,≤ 0.2
17,RRFC,0.679
18,RRAM,0.271
19,STSS,≤ 0.2
20,HRSN,≤ 0.2
21,NLCV,≤ 0.2
22,TTRK,≤ 0.2
23,RAYS,1.03
24,RAPS,0.673

row,Variant,one-hybrid fitness for binding parS DNA
1,RAIS,0.942
2,RALN,0.431
3,RAIN,0.301
4,RAYN,0.445
5,RALH,0.211
6,RAPP,≤ 0.2
7,RAPN,≤ 0.2
8,RAYP,≤ 0.2
9,RALS,1.03
10,RAID,≤ 0.2
11,MHTT,≤ 0.2
12,SHEG,≤ 0.2
13,FDNL,≤ 0.2
14,CPKA,≤ 0.2
15,QTHW,≤ 0.2
16,PVVK,≤ 0.2
17,LDQC,≤ 0.2
18,EKET,≤ 0.2
19,RKYY,0.377
20,VKMG,≤ 0.2
21,GMPS,≤ 0.2
22,RAIP,≤ 0.2
23,RARN,0.419
24,RAWS,1.05

row,Variant,one-hybrid fitness for binding parS DNA
1,RARS,0.908
2,RAIT,0.682
3,RARH,≤ 0.2
4,RAWP,≤ 0.2
5,RAWD,≤ 0.2
6,RAPT,0.434
7,GPSP,≤ 0.2
8,PSKI,≤ 0.2
9,CYMT,≤ 0.2
10,DQPL,≤ 0.2
11,FLGS,≤ 0.2
12,RIRH,0.29
13,RIRN,0.395
14,RIYK,≤ 0.2
15,RIYG,1.03
16,RIYF,0.265
17,RIRG,0.955
18,PSLL,≤ 0.2
19,FVQI,≤ 0.2
20,SSST,≤ 0.2
21,LRVT,≤ 0.2
22,AKQS,≤ 0.2
23,WRGT,≤ 0.2
24,LTAS,≤ 0.2

row,Variant,one-hybrid fitness for binding parS DNA
1,HNMS,≤ 0.2
2,RRQN,0.614
3,RRQS,0.649
4,RRQD,≤ 0.2
5,RRQH,≤ 0.2
6,RRQP,≤ 0.2
7,RRQM,0.324
8,DHPT,≤ 0.2
9,RGVM,≤ 0.2
10,LQKG,≤ 0.2
11,QYAK,≤ 0.2
12,TQYT,≤ 0.2
13,RLAG,1.01
14,RLFK,≤ 0.2
15,RLFG,0.991
16,RLAN,0.442
17,RLAD,≤ 0.2
18,RLFM,0.369
19,AIYN,≤ 0.2
20,WEYM,≤ 0.2
21,NPSH,≤ 0.2
22,VRSD,≤ 0.2
23,RAIV,≤ 0.2
24,RPEN,≤ 0.2

row,Variant,one-hybrid fitness for binding parS DNA
1,CYEL,≤ 0.2
2,HDFT,≤ 0.2
3,NCIT,≤ 0.2
4,RYCH,0.223
5,RYID,≤ 0.2
6,RYQD,≤ 0.2
7,RYYP,≤ 0.2
8,RYCS,0.958
9,RYCP,≤ 0.2
10,RYIP,≤ 0.2
11,RYYS,0.978
12,RYQH,≤ 0.2
13,RYYD,≤ 0.2
14,RYQS,0.912
15,RYIS,0.939
16,LVWD,≤ 0.2
17,NPHT,≤ 0.2
18,PSHS,≤ 0.2
19,DITP,≤ 0.2
20,NQLR,≤ 0.2
21,PVNW,≤ 0.2
22,YEPV,≤ 0.2
23,CIDV,≤ 0.2
24,MSHI,≤ 0.2

row,Variant,one-hybrid fitness for binding parS DNA
1,RYRS,0.824
2,RYSH,≤ 0.2
3,RYSN,0.384
4,RYHD,≤ 0.2
5,RYRN,0.375
6,RYRD,≤ 0.2
7,RYGS,0.901
8,RYGN,0.408
9,RYSS,0.911
10,RYGD,≤ 0.2
11,RYHN,0.421
12,RYHS,0.921
13,PQCT,≤ 0.2
14,AYIG,≤ 0.2
15,HGTM,≤ 0.2
16,RYRV,≤ 0.2
17,SHLR,≤ 0.2
18,VPHG,≤ 0.2
19,KAVS,≤ 0.2
20,RYWH,≤ 0.2
21,RYWS,0.99
22,RYPC,0.477
23,RYLS,0.986
24,RYPP,≤ 0.2

row,Variant,one-hybrid fitness for binding parS DNA
1,RYIY,0.352
2,RYPD,≤ 0.2
3,RYLD,0.206
4,RYPS,0.635
5,RYLH,≤ 0.2
6,RYIC,0.757
7,RYWN,0.422
8,PNPL,≤ 0.2
9,SDTR,≤ 0.2
10,MCER,≤ 0.2
11,YVVN,≤ 0.2
12,HTHM,≤ 0.2
13,APRT,≤ 0.2
14,VFSS,≤ 0.2
15,NMCG,≤ 0.2
16,TSPA,≤ 0.2
17,VQAC,≤ 0.2
18,NLYH,≤ 0.2
19,RYIT,0.628
20,RYPT,0.403
21,RYIF,≤ 0.2
22,VSVG,≤ 0.2
23,ATKL,≤ 0.2
24,LWCV,≤ 0.2

row,Variant,one-hybrid fitness for binding parS DNA
1,TMIC,≤ 0.2
2,RQDA,0.546
3,RQNA,0.613
4,GTRS,≤ 0.2
5,WREM,≤ 0.2
6,KDAT,≤ 0.2
7,KNTT,≤ 0.2
8,RWKF,0.288
9,RWVD,≤ 0.2
10,RWKK,≤ 0.2
11,RWVM,0.27
12,RWKC,0.896
13,RWVC,0.544
14,LFFG,≤ 0.2
15,RIFC,0.96
16,RIFN,0.438
17,RIAK,≤ 0.2
18,RIAF,0.213
19,RIAC,0.973
20,RIFH,0.213
21,HAMK,≤ 0.2
22,NSMR,≤ 0.2
23,HTHL,≤ 0.2
24,RWMC,0.628

row,Variant,one-hybrid fitness for binding parS DNA
1,RWMP,≤ 0.2
2,RWMN,0.211
3,RWMG,0.671
4,RWMM,≤ 0.2
5,RWMR,≤ 0.2
6,RWMD,≤ 0.2
7,RWMH,≤ 0.2
8,RWMS,0.788
9,RWMK,≤ 0.2
10,RWMT,0.556
11,RWMQ,≤ 0.2
12,FGNS,≤ 0.2
13,ACYG,≤ 0.2
14,CHPN,≤ 0.2
15,SMHF,≤ 0.2
16,RWVK,≤ 0.2
17,RWKD,≤ 0.2
18,RWVG,0.584
19,RWKN,0.421
20,RWKG,0.901
21,RWVR,≤ 0.2
22,DTHI,≤ 0.2
23,EYGF,≤ 0.2
24,AERY,≤ 0.2

row,Variant,one-hybrid fitness for binding parS DNA
1,KENP,≤ 0.2
2,FRDG,≤ 0.2
3,HAQD,≤ 0.2
4,RGTR,≤ 0.2
5,RGTP,≤ 0.2
6,RGTD,≤ 0.2
7,RGTS,0.863
8,RGTG,0.78
9,RGTF,≤ 0.2
10,RGTT,0.624
11,RGTN,0.25
12,RGTM,≤ 0.2
13,RGTK,≤ 0.2
14,RGTC,0.695
15,RGTH,≤ 0.2
16,TYYF,≤ 0.2
17,PKPC,≤ 0.2
18,QSEI,≤ 0.2
